BRCA1 expr up – qHTS Assay to Identify Small Molecule Activators of BRCA1 Expression. Potency, µM (top dose mostly 46.1 µM), hits mostly activators. 380,000 tested, 1.1% active. MCF7-BRCA1-FFLuc reporter, luminescence, 48 h; response scale: scaled: vehicle 0%, 10 µM genistein 100%; further: nearly all actives have a fitted effect of over 80% in size
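Compounds are tested at multiple concentrations on MCF7 BRCA1-luciferase reporter cells seeded at 2000 per well; after 48 h, a single luminescence end-point is taken and curves fitted to the normalized data.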
p53 reactivation – qHTS assay for re-activators of p53 using a Luc reporter; Potency, µM (highest dose often 92.2 µM), usual class: activators; AID 504706, 2011; 320,000 tested, 0.063% active; H1299 p53-A138V BP100-luciferase reporter, luminescence, 24 h; further: nearly all actives have a fitted effect of over 45% in size
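H1299 (p53-null), stable ts p53-A138V + BP100-Luc; 1000 cells/well, Opti-MEM/10% FBS; cpd 4 pt, 1:5; 24 h, 37 deg C, 5% CO2; detection reagent 10 min RT; luminescence.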
Nrf2 inh – Nrf2 qHTS screen for inhibitors. Potency, µM (doses to about 46 µM), hits mostly inhibitors. 360,000 tested, 2.1% active. A549 ARE-Fluc reporter, luciferase luminescence, 18-24 h; further: nearly all actives have a fitted effect of over 60% in size
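A549 ARE_Fluc cells (5000/well, 5% FBS OPTI-MEM) pre-incubated 2 h, then treated with compounds 18-24 h at 37C/5% CO2 in concentration-response. CellTiter-Fluor viability read first; BugLite luciferase luminescence after 15 min at room temperature gives Nrf2 activity.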
A549 viability – Nrf2 qHTS screen for inhibitors: counterscreen for cytotoxicity. A549 ARE-Fluc cells, CellTiter-Fluor viability, 18-24 h. Potency, µM (series often up to 46 µM), most hits filed as inhibitors. 390,000 tested, 0.16% active
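A549 ARE_Fluc cells in 5% FBS OPTI-MEM were exposed to compounds in concentration-response for 18-24 h at 37 deg C. Viability was read by CellTiter-Fluor fluorescence (Ex 405/Em 525) after 30 min, before the luciferase read.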
IL-2 act – qHTS of IL-2 Activators | 360,000 tested, 0.065% active | activation, % (series mostly up to about 46 µM) | IL-2 activation reporter assay, cell-based qHTS; stimulated with anti-CD3/CD4/CD28 beads; in transgenic mouse T cells | AID 652025, 2013; in the data active means activation above about 50%; inconclusive means mostly about 30% to 49%
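Readout: EGFP and DsRed signals by fluorescent plate cytometry. Unstimulated transgenic mouse T cells received compound 60 min before antibody-bead stimulation, then incubated 18 h at 37 degrees C.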
Nrf2 activator – qHTS of Nrf2 Activators; Potency, µM (titrated, usually from 46.1 µM), actives largely listed as activators; AREc32 ARE-luciferase reporter (MCF7-derived line), luminescence, 24 h; 410,000 tested, 0.31% active; further: nearly all actives have a fitted effect of over 65% in size
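Quantitative high-throughput format: AREc32 reporter cells, 1000 per well, received compound by pin transfer and were incubated 24 hr at 37 deg C, 5% CO2, before Steady-Glo luminescence detection.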
Hits are given with their value; 0 = inactive; ? = inconclusive; - = no result given; [ ] = remark or other dose. Most compounds without a hit are left out; they make up all but 3.2% or so of the library. Unless noted, the call rests on the fitted dose curve; in most records, active means well fitted curve in the direction sought with a large enough effect; inconclusive means small, poorly fitted or top-dose-only effect, or another doubt; inactive means no such curve, though single readings can be large; an effect the other way counts as inactive or inconclusive.

SMILES | BRCA1 expr up | p53 reactivation | Nrf2 inh | A549 viability | IL-2 act | Nrf2 activator
Cc1ccc(OCc2csc(N)n2)cc1 | 5.01µM | 0 | ? | 0 | 0 | 0
COc1ccccc1CNC(=O)Cn1ncc2c(C)n(Cc3ccccc3Cl)c(C)c2c1=O | - | - | ? | 0 | - | 0
CCOc1ccccc1-c1nnc2n1N=C(c1ccccc1OC)CS2 | - | - | 0 | 0 | - | -
Cc1ccc(N(CC(=O)Nc2ccc(Cl)cc2)S(=O)(=O)c2cccc3nonc23)cc1 | 0 | - | 0 | 0 | - | 0
N#C/C(=C\c1ccc(-c2ccccc2)cc1)c1nc(-c2ccco2)cs1 | 0 | 0 | ? | 0 | 78.6 | 0
COc1ccc(S(=O)(=O)N2CCN(CCc3ccccc3)CC2)c(OC)c1 | 0 | - | 16µM | 0 | 0 | 0
CCn1cc([N+](=O)[O-])c(C(=O)NCc2ccc3c(c2)OCO3)n1 | 0 | 0 | 0 | 0 | 0 | 0
[2H]C(CCOS(N)(=O)=O)c1ccc(C(C)(C)C)cc1 (centres undefined) | 0 | 0 | 5.17µM | 0 | 0 | 0
CSCCC(=O)N1CCCC(CO)(CCCc2ccccc2)C1 (centres undefined) | 0 | - | 0 | 0 | 0 | 0[9.22 µM]
CN(c1ccc(C(=O)Nc2ccc3c(c2)OCO3)cc1)S(C)(=O)=O | 6.31µM | 0 | ? | 0 | 0 | 0
O=S1(=O)N=C(Oc2ccc(Br)cc2)c2ccccc21 | - | - | 0 | 0 | - | -
CC(C)CCn1c(-c2nonc2N)nc2ccccc21 | 0 | 0 | ? | 0 | 0 | 0
Cc1ccc(S(=O)(=O)Nc2nc3ccccc3nc2Nc2cccc(S(=O)(=O)N3CCCC3)c2)cc1 | 0 | 0 | 9.2µM | 0 | 0 | 0
CCCCN(C)CCNC(=O)c1ccc2c(=O)n(CCc3ccccc3)c(=O)[nH]c2c1 | 0 | - | 0[9.27 µM] | 0 | - | 0
Cc1c(P(=S)(c2ccccc2)c2ccccc2)c2ccccc2n1Cc1ccccc1 | - | - | 0 | 0 | - | -
CC(=O)CCSc1ncnc2sc(-c3ccccc3)cc12 | ? | 0 | ? | 0 | 0 | 0
S=C(NCc1ccc(Cl)cc1)Nc1ccncc1 | 0 | 0 | 13µM | 0 | 0 | 0
COCc1ccc(C(=O)N(C)CC2CCCN(CCc3ccc(OC)cc3)C2)o1 (centres undefined) | 13µM | ? | ? | 0 | 0 | 0
Oc1ccc(NC(=S)Nc2ccc(F)cc2)cc1 | 0 | 0 | 0 | 0 | 0 | 0
COc1ccc(NC(=S)Nc2ccc(Oc3ccccc3)cc2)cc1 | 0 | 0 | 23µM | 0 | 0 | 0
O=C(NCc1ccc(F)cc1)c1ccc2c(=O)n3c(nc2c1)CCCCC3 | 0 | 0 | 0 | 0 | 0 | 0
COc1cc(NC(=O)c2ccc(S(=O)(=O)N(C)c3ccccc3OC)cc2)cc(OC)c1 | 0 | 0 | ? | 0 | 0 | 0
CCc1ccc(NC(=O)C(C)OC(=O)c2ccc(NS(=O)(=O)c3ccc(C)c([N+](=O)[O-])c3)cc2)cc1 (centres undefined) | 0 | 0 | 21µM | ? | 0 | 0
COc1ccc(S(=O)(=O)Nc2cccc3cccnc23)c([N+](=O)[O-])c1 | 0 | - | 7.3µM | ? | - | -
C=C1CCN(C(Cc2ccccc2)C(=O)N2CCOCC2)S(=O)(=O)c2ccccc21 (centres undefined) | - | - | 0 | 0 | - | -
SMILES | BRCA1 expr up | p53 reactivation | Nrf2 inh | A549 viability | IL-2 act | Nrf2 activator
Cc1ccc(C2=NC(C(F)(F)F)(C(F)(F)F)c3c(n(-c4ccc(F)cc4)c(=O)[nH]c3=O)N2)cc1 | 0 | 0 | 21µM | 0 | 0 | 0
CCc1ccc2[nH]c(=O)c(CN(Cc3ccccc3)Cc3nnnn3C(C)(C)C)cc2c1 | 0 | - | 0 | 0 | - | -
Cn1c(CCN2CCN(c3ccccn3)CC2)nc2cc(NC(=O)COc3ccccc3)ccc21 | 0 | 0 | 23.1µM | 0 | 0 | 0
CN(C)c1ccc(NC(=O)CN2CCc3ccccc3C2)cc1 | 11µM | ? | ? | 0 | 0 | 0
CN(C)c1ccc(C(=O)N=c2sccn2C)cc1[N+](=O)[O-] | 11.2µM | ? | ? | 0 | 0 | 0
CCCC(C(=O)NCc1cccc(Cl)c1)N1Cc2ccccc2C1=O (centres undefined) | - | - | 0 | 0 | - | 0
Cc1nc(-c2ccc(Cl)cc2)sc1CCNC(=O)c1cccs1 | - | - | - | 0 | - | 0
Cn1nc(C(=O)Nc2nc3ccccc3[nH]2)ccc1=O | 7.9µM | 0 | ? | 0 | 0 | 0
CCS(=O)(=O)N1Cc2ccccc2CC1C(=O)Nc1ccc(C)cc1 (centres undefined) | 0[1.84 µM] | 0 | 0 | 0 | 0 | 0
Cc1ccc(NC(=O)Nc2ccc3c(c2)OCO3)c(OC(F)F)c1 | 2.5µM | 0 | ? | 0 | 0 | 0
COc1cc(F)c(S(=O)(=O)N2CCN(S(=O)(=O)c3ccc(NC(C)=O)cc3)CC2)c(F)c1 | - | - | 0 | 0 | - | -
Cc1ccc(Cl)c2c(N=Nc3ccccc3)c(O)[nH]c12 | 0 | 0 | ? | 0 | 170 | 0
Cc1cc(C)c(-c2csc(Cc3nc(-c4cc5ccccc5oc4=O)cs3)n2)cc1C | 0 | 0 | ? | 0 | 0 | 0
O=C(Cc1ccccc1)n1nc(-c2ccco2)nc1SCc1ccccc1 | 11µM | 0 | 0 | 0 | 0 | 0
CCCCCCCCCOC(=O)CNc1nc(C#N)nc(NCC(=O)OCCCCCCCCC)n1 | 0 | - | 0 | 0 | - | -
O=C(CSc1nnc(Cc2cccs2)n1-c1ccccc1)Nc1ccc2c(c1)OCCO2 | 0 | 0 | 0 | 0 | 0 | 0
O=c1[nH]c(=O)n(-c2ccc(F)cc2)c2c1C(C(F)(F)F)(C(F)(F)F)N=C(c1ccc(F)cc1)N2 | 0 | 0 | 16µM | ? | 0 | 0
Cc1cccc2c1-c1sc(C(=O)N(C)c3cccc(Cl)c3)cc1CO2 | - | - | ? | 0 | - | 0
N#Cc1nc(Nc2cccc([N+](=O)[O-])c2)nc(NC2CCCC2)n1 | - | - | 0 | 0 | - | -
O=C(Cc1c(Cl)cccc1Cl)Nc1ccncc1Cl | 0 | 0 | ? | 0 | 0 | 0
Nc1c(C(=O)NCc2ccco2)nnn1-c1ccccc1 | 13µM | 0 | ? | 0 | 0 | 0
CCC(C(=O)OCC(=O)c1c(N)n(CC(C)C)c(=O)n(C)c1=O)c1ccccc1 (centres undefined) | 0 | 0 | 23µM | 0 | 0 | 0
Cc1c(/C=C/C(=O)c2ccc(O)cc2)cnn1C | ? | ? | 0 | 0 | 0 | 0
Cn1cc(C(=O)c2ccc(Cl)cc2Cl)cc1C(=O)N/N=C(\N)COc1ccc(F)cc1 | 0 | 0 | ? | 0 | 0 | 0
CC(C)C[C@@H](CN1CCCC1CN1C(=S)NC[C@@H]1Cc1ccc(O)cc1)N1C[C@H](Cc2ccc(O)cc2)N(CC2CCCCCC2)C1=S (some centres undefined) | 0 | - | 21µM | 0 | 0 | 0
COc1ccc(CNC(=O)C(C#N)c2nc3ccccc3nc2N2CCCC2)cc1 (centres undefined) | 0 | 0 | 0 | 0 | 121.9 | 0
COc1cc2oc3ccccc3c2cc1N(CC(=O)N(C)C)S(=O)(=O)c1ccccc1 | 0 | - | 0 | 0 | 0 | 0
CC(=O)N1c2ccc(S(=O)(=O)N3CCC(C(=O)Nc4cccc(C)c4C)CC3)cc2CC1C (centres undefined) | 0 | 0 | 0 | 0 | 0 | 0
